The whole screen tested about 13,000 compounds, of which about 3,200 (25%) showed an effect of 50% or more. This is one part of the list.

The experiment deals with P. falciparum stage V gametocytes. Also noted: BacTiter-Glo ATP luminescence viability of purified stage V gametocytes in 384-well plates, per cent inhibition versus DMSO. The following applies: 48 h, 5 µM; inhibitor.
By % Inhibition is commonly meant the change of the read-out against control, counted positive when it falls. `Fc1ccc2nc(-c3ccc(-c4ccc(CN5CCCCC5)cc4)s3)[nH]c2c1` [TCMDC-133897]: the “% Inhibition” value was -55.88%. The value for `O=C(Nc1ccc(I)cc1)N1CCc2sccc2C1CN1CCCCC1` (stereo not drawn) [TCMDC-136648] was -39.22%. Consider `Cc1noc(C)c1-c1cccc(CNCc2ccc(-c3cccc(-c4nc5ccccc5[nH]4)c3)cc2)c1.O=C(O)C(F)(F)F` [TCMDC-132565], for which the “% Inhibition” value turned out to be -39.99%.

With `CCc1ccc(CNCC(CCNc2cc(=O)c3ccccc3[nH]2)NCc2cc(Br)cc(Br)c2)o1` (stereo not drawn) [TCMDC-140346], the “% Inhibition” value is reported as 67.8%. Under `O=C(Nc1ccc(OC2CCN(Cc3ccccc3)C2)c(Cl)c1)c1ccsc1` (stereo not drawn) [TCMDC-133969] stands -1.877%. As for `N#Cc1cccc(NC(=O)Nc2ccc(-c3csc(-c4nc5ccccc5[nH]4)c3)cc2)c1` [TCMDC-133188], the “% Inhibition” value is 30.15%.

For the compound `O=C(NC(=S)NCc1ccncc1)c1ccccc1` [TCMDC-123842], the “% Inhibition” value is reported as -6.445%. Under `CCCCOC(=O)C1=C(C)NC2=C(C(=O)CCC2)C1c1ccc(OC)c(Br)c1` (stereo not drawn) [TCMDC-124210] stands -70.69%; under `CCCCCCCN1CC[C@@H](CCC(O)c2ccnc3ccc(OC)cc23)[C@@H](CC)C1` (stereo partly drawn) [TCMDC-138954], 9.095%. The value for `CC(=O)NCCNc1nccc(N2CCc3ncnc(Nc4ccc(OCc5ccccn5)c(Cl)c4)c3C2)n1` [TCMDC-135447] was 3.253%. Under `O=C(Nc1ccc(-c2csc(-c3nc4ccccc4[nH]3)c2)cc1)Nc1ccc(F)c(F)c1F` [TCMDC-133221] stands 23.86%; under `CC(C)c1ccc(OCC(O)CN(CCN2CCOCC2)C(=O)Nc2ccc(Br)cc2)cc1` (stereo not drawn) [TCMDC-141492], -0.3608%; under `COc1ccc(NC(C)C(=O)Nc2ccc(Br)cc2)cc1S(=O)(=O)N1CCCCC1` (stereo not drawn) [TCMDC-125032], -25.53%.

As to `Cc1cc(Nc2ncc(Cl)c(Nc3ccccc3C(N)=O)n2)n[nH]1` [TCMDC-134170], the “% Inhibition” value is listed as -34.04%.

Take `Cc1nc(-c2cccc(C(=O)N(Cc3cncn3Cc3cccc(C(F)(F)F)c3)CC3CC3)c2)cs1` [TCMDC-132462]: the “% Inhibition” value is given as -20.16%. The value for `Clc1ccc(OCc2ccccc2)c(-c2nc(-c3nc4ncc(Br)cc4[nH]3)cs2)c1` [TCMDC-136729] was -65.34%; that for `CCNC(=O)c1cc(S(=O)(=O)N2CCN(c3ccccn3)CC2)cs1` [TCMDC-124848] was 88.58%. Regarding `Fc1cc(CN2CCCC2)ccc1OCCCN1CCN(c2cccc(Cl)c2Cl)CC1` [TCMDC-137001], the “% Inhibition” value was 7.626%. The value for `CC(Oc1ccc(Cl)cc1)C(=O)NCCC1CCN(CCCCCNC(=O)/C=C/c2ccc(Cl)c(Cl)c2)CC1` (stereo not drawn) [TCMDC-140003] was 96.79%. The value for `CC1CN=C(c2ccc(NC(=O)c3ccc(C(=O)Nc4ccc(C5=NCC(C)N5)cc4)cc3)cc2)N1` (stereo not drawn) [TCMDC-137474] was 8.984%; that for `COc1ccc2nccc([C@@H](O)CN3CCC(NCc4[nH]c5ccccc5c4F)CC3)c2c1` [TCMDC-141052] was 4.499%. Take `Cc1cc(N)c2cc(NC(=O)c3cc(C(F)(F)F)cc(C(F)(F)F)c3)ccc2n1` [TCMDC-139377]: the “% Inhibition” value came out at 129.8%. The value for `CCNc1cc(C(=O)N[C@@H](Cc2ccccc2)[C@H](O)CNC2CC3CCC2C3)cc(N2CCCCS2(=O)=O)c1` (stereo partly drawn) [TCMDC-135107] was 91.01%; that for `CC[C@H](NC(=O)c1c(CN2CCC(N3CCCCC3)CC2)c(-c2ccccc2)nc2cc(O)ccc12)c1ccccc1` [TCMDC-140381] was 13.93%. Under `Cc1cccc2nc(-c3ccc(-c4ccc(NC(=O)NCc5ccccc5)cc4)s3)[nH]c12` [TCMDC-133156] stands 6.679%; under `O=C1Nc2cccc3c2C1(CCCCN1CC=C(c2c[nH]c4ncccc24)CC1)CCC3` (stereo not drawn) [TCMDC-140506], -6.886%. Under `Clc1ccc(-c2cc(-c3csc(NCCN4CCOCC4)n3)on2)c(Cl)c1` [TCMDC-140322] stands 15.06%; under `COC(=O)c1ccc2c(c1)nc(Nc1cccc(F)c1)n2CC(O)c1ccccn1` (stereo not drawn) [TCMDC-138586], -5.24%; under `CC(C)COc1ccc(Cl)cc1Cc1ccc(-c2nc3ccc(C(F)(F)F)cc3[nH]2)o1` [TCMDC-136563], 61.92%. For `COc1cc(SC)ccc1C(=O)N1CC(C)CC(C)C1` (stereo not drawn) [TCMDC-123656], the “% Inhibition” value stood at 27.35%. The value for `O=C(Nc1ccccc1)N(Cc1cccc(-c2cccc(CNCCc3ccccc3)c2)c1)C1CCN(Cc2ccccc2)CC1` [TCMDC-140587] was 90.55%; that for `Cn1cccc1CCNCc1ccc(-c2cccc(-c3nc4cc(F)ccc4[nH]3)c2)cc1.O=C(O)C(F)(F)F` [TCMDC-132684] was 7.89%; that for `COc1ccc2nccc([C@H](O)CN3CCC(NCc4cc(C)c5c(c4)OCCO5)CC3)c2n1` [TCMDC-136075] was 22.49%.

As for `COc1ccc(NC(=O)/C=C/c2ccccc2Cl)cc1OCCN1CCC(c2nc3ccccc3[nH]2)CC1` [TCMDC-140921], the “% Inhibition” value is listed as -39.17%.

On to `CC(C)c1ccc(-c2noc(SCC(=O)N3CCCCC3C)n2)cc1` (stereo not drawn) [TCMDC-124745], for which the “% Inhibition” value was -11.89%. For the compound `O=C(Nc1ccc(Br)c(Cl)c1)c1cc([N+](=O)[O-])cc2cn[nH]c12` [TCMDC-123693], the “% Inhibition” value worked out at 77.61%. Under `Cc1cccc2nc(-c3ccc(-c4ccc(CNCc5cccc(N)c5)cc4)s3)[nH]c12.O=C(O)C(F)(F)F` [TCMDC-132932] stands -65.22%. Under `CCc1c(C(=O)NC2CCC(N3CCC(c4ccccc4OC)CC3)CC2)[nH]c2ccc(Br)cc12` (stereo not drawn) [TCMDC-133499] stands -52.27%; under `CN1CCCc2cc(NC(=O)C=Cc3ccc(-c4ccc(F)cc4F)o3)ccc2C1` [TCMDC-134051], 105.5%; under `N#Cc1cccc(CN(Cc2ccc(Cl)c(Cl)c2)S(=O)(=O)c2cccc([N+](=O)[O-])c2)c1` [TCMDC-141594], 51.09%.

With `CCCCCCN1CCC(NCc2ccc(OCCN3CCCC3)cc2)CC1` [TCMDC-141663], the “% Inhibition” value is 42.97%. The value for `O=C([C@H]1CCCCN1c1ccc([N+](=O)[O-])c2ccccc12)N1CCN(c2ncccn2)CC1` [TCMDC-135504] was -25.11%; that for `CN1CCc2ccc(NC(=O)Nc3cccc([N+](=O)[O-])c3)cc2C1` [TCMDC-139120] was -5.165%; that for `Nc1ncc(Cc2cc(Cl)c(N)c3ncccc23)c(N)n1` [TCMDC-137889] was 44.6%. Under `CN(C)c1ccc(-c2cscc2C(=O)NC2CCCN(Cc3cccnc3)C2)cc1` (stereo not drawn) [TCMDC-134489] stands 34.49%.

As for `O=c1cc(NCCCNC2CCOc3c(I)cc(Cl)cc32)[nH]c2ccccc12` (stereo not drawn) [TCMDC-139489], the “% Inhibition” value is reported as -10.52%. The value for `CN(C)CCN(C)Cc1ccc(-c2ccc3c(Nc4ccc(Oc5ccccn5)cc4)ccnc3c2)o1` [TCMDC-138426] was 89.24%; that for `COc1cc2c(OC)cccc2cc1CNCCCCCCNCc1cc2cccc(OC)c2cc1OC` [TCMDC-137945] was 1.634%. The value for `NC(=O)c1cnc2cc(-c3ccncc3)cc(Nc3ccc(NC(=O)C4CCCCC4)cc3)c2c1` [TCMDC-135182] was -67.69%; that for `Cc1cc(N)nc2ccc(-c3ccc(CCN)cc3)cc12` [TCMDC-137786] was 103.4%; that for `C[C@@H](Oc1cc(-n2cnc3ccc(NC(=O)NC(C)(C)C)cc32)sc1C(N)=O)c1ccccc1Cl` [TCMDC-135806] was 66.79%. On to `CN(C)Cc1cccc(-c2ccc(NC(=O)c3ccc4c(=O)n(CCN5CCCCC5)cnc4c3)cc2)c1` [TCMDC-132362], for which the “% Inhibition” value is 105.2%. The value for `CCN(CCCN1CCCCC1)c1cc(C)nc(Nc2ccc(C)cc2Br)n1` [TCMDC-132441] was 94.55%; that for `CSc1ccc(CN2CCC(CNC(=O)c3cc(-c4ccccc4F)cs3)C2)cc1.O=C(O)C(F)(F)F` (stereo not drawn) [TCMDC-134460] was 78.38%; that for `Cc1cnc(CN(Cc2ccc(-c3ccc(CNCCc4ccc(S(C)(=O)=O)cc4)cn3)cc2)C(=O)c2nn(-c3ccccc3)nc2C)cn1` [TCMDC-141522] was -18.48%. The value for `CC(C)OC(=O)c1ccc(NC(=O)N[C@@H](Cc2ccc(O)cc2)C(=O)NC2CCC(CCN3C4CCC3c3ccccc34)CC2)cc1` (stereo partly drawn) [TCMDC-136163] was 13.63%; that for `Cc1ccc(-c2cc(C(=O)Nc3ccc(S(=O)(=O)N4CCCC(C)C4)cc3)[nH]n2)c(O)c1` (stereo not drawn) [TCMDC-125183] was -50.15%; that for `CN1CC=C(c2c[nH]c3ccc(OC(=O)c4ccccc4)cc23)C1` [TCMDC-139100] was -51.1%. The value for `O=C(Nc1cc(C(F)(F)F)cc(C(F)(F)F)c1)N1CCC(CN2CCC(c3c[nH]c4ccccc34)CC2)CC1` [TCMDC-140192] was -4.081%. Consider `Fc1ccc2nc(-c3cccc(-c4cccc(CN5CCN(c6ccncc6)CC5)c4)c3)[nH]c2c1` [TCMDC-132922], for which the “% Inhibition” value is listed as 104.6%.

`C=CCn1c(Sc2ccc(C#N)c([N+](=O)[O-])c2)nnc1-c1ccc(Cl)cc1` [TCMDC-135600]: the “% Inhibition” value was 77.78%. On to `COc1cc2nc(C)nc(Nc3ccc4c(ccn4Cc4ccccc4)c3)c2cc1OC` [TCMDC-131924], for which the “% Inhibition” value was 19.01%. Consider `CCc1ccccc1NC(=O)CN1CCN(c2ncnc3scc(-c4ccc(F)cc4)c23)CC1` [TCMDC-125248], for which the “% Inhibition” value was determined as -17.47%.

Consider `Cc1nnsc1C(=O)Nc1cccc(-c2ccc(-c3nc4ccccc4[nH]3)s2)c1` [TCMDC-137079], for which the “% Inhibition” value is on record as 9.217%. The value for `COc1ccc(NC(=O)CSc2nc(-c3ccccc3Cl)ns2)cc1OC` [TCMDC-125346] was 40.34%. In the case of `Cc1cc(=O)[nH]c(-n2nc(C)cc2NC(=O)C2(c3ccc(Cl)cc3)CCCC2)n1` [TCMDC-124943], the “% Inhibition” value was 43.65%.

As to `CCc1c(CCNCCCCCCNCCc2ccc([N+](=O)[O-])cc2)ccc(O)c1O` [TCMDC-132067], the “% Inhibition” value turned out to be 69.46%. The value for `O=C(/C=C/c1ccc(Cl)c(Cl)c1)NCCCCCN1CCCN(C(=O)Nc2cccc(Cl)c2)CC1` [TCMDC-135749] was -36.61%; that for `COc1ccc(C(=O)Nc2ccc3oc(-c4ccc(C(F)(F)F)cc4)cc3c2)cc1CCCN(C)C` [TCMDC-138694] was 15.28%; that for `Cc1ccc(N2CCN(CCCCNC(=O)c3ccc(NC(=O)c4ccc(Cl)cc4)cc3)CC2)c(C)c1` [TCMDC-138507] was 8.523%. The value for `CN(C)CCCN1CCN(C(=O)c2cccc(-c3noc(C(F)(F)F)n3)c2)CC1` [TCMDC-132384] was -19.31%. Under `O=C(Cc1ccc(Cl)cc1)NC1CCN(c2ccnc3cc(Cl)ccc23)C1` (stereo not drawn) [TCMDC-133399] stands -11.42%; under `Cc1cc2nc(-c3ccc(C(=O)NCc4cccc(F)c4)cc3)[nH]c2cc1C` [TCMDC-140432], -28.29%.

`O=C(c1cc(C(=O)NC2CCCCC2)c(=O)n(C2CCCCC2)c1)c1cc(F)ccc1O` [TCMDC-124525]: the “% Inhibition” value came out at 20.48%.

Regarding `COc1cccc2sc(N3CCN(C(=O)c4ccc([N+](=O)[O-])o4)CC3)nc12` [TCMDC-125150], the “% Inhibition” value is on record as 57.22%.

(Values after PMC4552634, “A New Set of Chemical Starting Points with Plasmodium falciparum Transmission-Blocking Potential for Antimalarial Drug Discovery” (PLoS ONE, 2015).)
